IMPase inh = cell-permeable inhibitors of inositol monophosphatase (IMPase) | P97697 | CHO-M1 cells, IP1 accumulation, HTRF TR-FRET ratio | inhibition (IP1 accumulation), % at 46.1 µM | 120,000 tested, under 10 active | AID 901; active = well fitted curve in the direction sought with a large enough effect in the signal ratio, not every such curve was filed as active; inconclusive = small, poorly fitted or top-dose-only effect, or a change in a side signal; inactive = no such curve, though single readings can be large or run the other way; the % refers to the signal ratio;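 also: cells stimulated with carbachol in lithium chloride buffer; higher means more IMPase inhibition seen as more IP1 and lower FRET ratio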
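Carbachol-driven Gq signalling in CHO-M1 cells (2000/well) generates IP1. Compounds that block IMPase raise IP1 and so reduce the FRET signal from Eu-anti-IP1 and d2-IP1 after a 10 min room-temperature lysis.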
ALDH1A1 block = ALDH1A1 (human) enzyme inhibition; Purified ALDH1A1, NADH fluorescence, propionaldehyde substrate; Potency, µM (highest dose often 75.3 µM), hits mostly inhibitors; 7.3% of 220,000 active; AID 1030
Target sequence (P00352 whole entry, looked up): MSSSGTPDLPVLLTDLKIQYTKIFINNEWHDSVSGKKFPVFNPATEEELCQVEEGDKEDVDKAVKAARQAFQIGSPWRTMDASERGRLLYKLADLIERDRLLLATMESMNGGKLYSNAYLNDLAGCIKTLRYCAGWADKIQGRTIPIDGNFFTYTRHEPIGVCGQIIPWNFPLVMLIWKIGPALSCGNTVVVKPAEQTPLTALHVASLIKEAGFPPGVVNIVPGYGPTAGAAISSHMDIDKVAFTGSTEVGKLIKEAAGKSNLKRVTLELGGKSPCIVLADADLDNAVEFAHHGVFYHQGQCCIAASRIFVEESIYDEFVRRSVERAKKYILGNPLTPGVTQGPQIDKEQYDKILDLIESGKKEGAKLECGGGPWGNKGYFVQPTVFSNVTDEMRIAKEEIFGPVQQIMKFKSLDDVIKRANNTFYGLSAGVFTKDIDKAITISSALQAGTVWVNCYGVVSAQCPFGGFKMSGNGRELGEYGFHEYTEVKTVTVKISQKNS
HPGD block = HPGD (human) dehydrogenase inhibition. 4.3% of 150,000 active. purified HPGD, NADH fluorescence kinetic, PGE2 substrate. Potency, µM, actives largely listed as inhibitors. P15428
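20 nM HPGD preincubated 15 min at room temperature with compound in 50 mM Tris-HCl pH 8, 0.01% Tween 20. Started with 1 mM NAD+ and 30 uM prostaglandin E2; NADH fluorescence (360/450 nm) read 5 times over 30-s intervals, last minus first.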
Hits are given with their value; n = inactive; u = inconclusive; x = not tested or not shown; [ ] = another dose, or the depositor's remark. Rows were chosen to be rich in hits. Some 9% of all compounds tested hit in one or more screens of this group. Unless noted, calls follow the shape of the dose curve; as a rule, active = well fitted inhibition curve with a large enough effect (not every such curve was filed as active); inconclusive = small, poorly fitted or top-dose-only effect, or another doubt; inactive = no such curve, though single readings can be large or run the other way.

SMILES | IMPase inh | ALDH1A1 block | HPGD block
O=C1COc2ccc(C(=O)C[n+]3cccc(O)c3)cc2N1 | x | 20µM | x
O=C(CSc1c[nH]c2ccccc12)NCC1CCCO1 (centres undefined) | n | n | 4µM
Cn1c(SCC(=O)NCC2CCCO2)nnc1-c1c[nH]c2ccccc12 (centres undefined) | n | n | n
CCn1c(SC2CCOC2=O)nnc1-c1ccc(Cl)cc1 (centres undefined) | x | n | x
COc1ccc(C2C(C(C)=O)=C(O)C(=O)N2c2nccs2)c(OC)c1 (centres undefined) | x | n | x
Cc1nonc1C1CCCN1Cc1cn[nH]c1-c1ccc(-c2ccccc2)cc1 (centres undefined) | x | 7.1µM | x
COc1ccc(-n2cnnc2SCC(=O)Nc2cccc(S(=O)(=O)N3CCCCC3)c2)cc1 | x | u | n
CN1CCN(C(=O)c2ccc3c(c2)N(Cc2ccc(Cl)cc2)C(=O)c2ccccc2S3=O)CC1 (centres undefined) | n | u | n
Cc1ccc(C(=O)N/N=C/c2cc(C)n(-c3ccc(Br)cc3)c2C)cc1[N+](=O)[O-] | n | 10µM | u
COc1cccc(-n2c(N)c(C#N)c3ccc([N+](=O)[O-])cc3c2=O)c1 | n | n | x
Cn1cc([C@@H]2C[C@H]3CN(Cc4cccc(Cl)c4)C(=O)[C@]34CCCN24)c2ccccc21 | x | n | x
COc1ccc(Cl)cc1C(=O)NNC(=O)c1cccnc1 | n | n | n
CCOC(=O)C1=C(C)NC(=O)NC1c1ccc(OCC(=O)Nc2ccccc2)c(OC)c1 (centres undefined) | n | n | n
CCOc1ccc(S(=O)(=O)NN2Cc3ccccc3C2=N)cc1 | x | n | x
O=[N+]([O-])c1cc(Br)c(O)c(C=Nc2ccc(N3CCOCC3)cc2)c1 | x | n | x
CCCN1C(=O)/C(=C/c2ccc(N3CCOCC3)cc2)NC1=S | x | 6.31µM | x
O=C(CSc1nc2ccccc2s1)N1CCCCC1 | n | 4.5µM | 2.8µM
Cc1[nH]n(-c2ncc(-c3ccccc3)s2)c(=O)c1C(c1ccc(Br)cc1)C(C#N)C#N (centres undefined) | x | 13µM | 10µM
COc1ccccc1C(=O)N/C(=C\c1ccc(Br)cc1)C(=O)NCC(=O)O | x | n | n
OC(CNc1nc2ccccc2s1)c1ccccc1 (centres undefined) | n | n | 10µM
CC1(C)Oc2cc3c(cc2O1)OC(C)(C)O3 | x | n[13.5 µM] | x
CC(=O)Nc1ccc(SCC(=O)c2cc(C)n(C)c2C)cc1 | n | n | n
O=C(c1cc2ccccc2[nH]1)N1CCOCC1 | x | n | n
Oc1c(Cl)cc(Cl)cc1/C=N/c1nc(-c2ccc(Cl)cc2)cs1 | x | n | x
Cn1cnc([N+](=O)[O-])c1Oc1ccc2ccccc2c1 | x | u | n
SMILES | IMPase inh | ALDH1A1 block | HPGD block
Cc1ccccc1-c1nnc2s/c(=C\c3ccc(N(C)C)cc3)c(=O)n12 | n | n | n
Cc1ccc(S(=O)(=O)NN=C2CCN(Cc3ccccc3)CC2)cc1 | x | 3.55µM | n
N#C/C=C1/NC(=O)c2ccccc2S1 | n | n | 2.24µM
O=C(O)CSc1nc2ccccc2[nH]1 | n | n[13.5 µM] | n
CC(=O)c1cccc(S(=O)(=O)NC2CC2)c1 | n | u | n
O=C(c1ccco1)N1CCN(c2ncnc3sc4c(c23)CCC4)CC1 | n | 10µM | 31.6µM
Cc1cc(=O)[nH]c(SCC(=O)c2ccccc2)c1C#N | n | 18µM | u
CCOc1ccc(NC2SC(=O)N(Cc3ccccc3)C2=O)cc1 (centres undefined) | n | x | x
Cc1ccc(S(=O)(=O)N(CC#N)CC#N)cc1 | x | n | x
Cc1nn(Cc2ccccc2)c(Cl)c1C(=O)NCCc1ccccc1 | n | n | n
Cc1onc(-c2ccccc2)c1C(=O)Nc1cccnc1 | n | u | n
CN(C)c1oc(-c2ccccc2Cl)nc1C#N | u | u | n
